In PubChem BioAssay (EPA / NIEHS) one finds outcome and AC50 data, which are given here for 7 compounds.

Experiment [1] can be described thus: BSK_LPS_PGE2: BioMAP Diversity Plus: LPS Assay for Prostaglandin E2 (PGE2) Biomarker Activity (AID 2283082).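 As to AC50: secreted prostaglandin E2 measured by ELISA in LPS-stimulated co-culture.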 The following applies: primary human HUVEC with PBMC; actives raise or lower the signal. The method, boiled down: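 Primary human endothelial cells and blood mononuclear cells, co-cultured with LPS, receive test chemical; PGE2 ELISA follows at 24 h, with SRB-stained parallel cultures flagging cytotoxicity.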

Read-out in experiment [2]: Macrophage colony-stimulating factor (MCSF), CSF1 (gene 1435)
Put plainly: BSK_LPS_MCSF: BioMAP Diversity Plus: LPS Assay for Macrophage colony-stimulating factor (MCSF) Biomarker Activity (AID 2283083). Particulars: primary human HUVEC with PBMC; actives raise or lower the signal. The method in brief:
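Bidirectional fitting against DMSO was applied to M-CSF levels read by ELISA at 24 h post-dose. The system pairs human umbilical vein endothelium with peripheral blood mononuclear cells; parallel SRB staining tracked cytotoxicity.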

Read-out in experiment [3]: Tissue Factor, F3 (gene 2152)
The experiment in a line: BSK_LPS_TissueFactor: BioMAP Diversity Plus: LPS Assay for Tissue Factor Biomarker Activity (AID 2283084). Particulars: primary human HUVEC with PBMC; actives raise or lower the signal. The method, boiled down: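 Compound was added to an endothelial cell/PBMC co-culture, and after 24 h tissue factor (CD142) was read by ELISA. Gain or loss of signal was fitted against a DMSO baseline, and parallel SRB staining (560 nm) tracked overt cytotoxicity.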

Read-out in experiment [4]: Tumor necrosis factor (Homo sapiens) (UniProt P01375)
The experiment in a line: BSK_LPS_TNFa: BioMAP Diversity Plus: LPS Assay for Tumour Necrosis Factor alpha (TNFa) Biomarker Activity (AID 2283085). The following applies: primary human HUVEC with PBMC; actives raise or lower the signal. The method in brief:
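ELISA-based TNFa endpoint in a human endothelial–PBMC co-culture sampled 24 h post-exposure. Curves were fitted in both directions using DMSO as baseline of activity.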

Read-out in experiment [5]: Vascular cell adhesion molecule 1 (VCAM1), VCAM1 (gene 7412)
The experiment in a line: BSK_LPS_VCAM1: BioMAP Diversity Plus: LPS Assay for Vascular cell adhesion molecule 1 (VCAM1) Biomarker Activity (AID 2283086). The following applies: primary human HUVEC with PBMC; actives raise or lower the signal. The method, boiled down:
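Measured by ELISA: VCAM-1 in LPS-activated HUVEC/PBMC co-cultures 24 h after treatment. Values reflect bidirectional fitting with DMSO as baseline.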

Read-out in experiment [6]: CD38, CD38 (gene 952)
Put plainly: BSK_SAg_CD38: BioMAP Diversity Plus: SAg Assay for CD38 Biomarker Activity (AID 2283087). The following applies: primary human HUVEC with PBMC; actives raise or lower the signal. The method in brief: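 Measures CD38 on a human endothelial/PBMC co-culture driven by SEB and TSST-1, 24 h after compound exposure, using ELISA with fluorescence detection; DMSO defines baseline for bidirectional curve fitting.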

Read-out in experiment [7]: CD40, CD40 (gene 958)
The experiment in a line: BSK_SAg_CD40: BioMAP Diversity Plus: SAg Assay for CD40 Biomarker Activity (AID 2283088). The following applies: primary human HUVEC with PBMC; actives raise or lower the signal. The method in brief:
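CD40 is measured by fluorescence ELISA in an endothelial/PBMC primary human co-culture at 24 h post-dose. Fitting is bidirectional, DMSO baseline. Parallel SRB staining (560 nm) flags cytotoxicity.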

Read-out in experiment [8]: CD69, CD69 (gene 969)
The experiment in a line: BSK_SAg_CD69: BioMAP Diversity Plus: SAg Assay for CD69 Biomarker Activity (AID 2283089).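 As to AC50: cell surface CD69 protein quantified by ELISA with fluorescence detection.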 The following applies: primary human HUVEC with PBMC; actives raise or lower the signal. The method, boiled down: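 Endothelial/PBMC co-culture; chemical added; 24 h incubation; CD69 ELISA with fluorescence detection; bidirectional fit vs DMSO.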

Read-out in experiment [9]: Monocyte Chemoattractant Protein-1 (MCP1), CCL2 (gene 6347)
The experiment in a line: BSK_SAg_MCP1: BioMAP Diversity Plus: SAg Assay for Monocyte Chemoattractant Protein-1 (MCP1) Biomarker Activity (AID 2283090). Particulars: primary human HUVEC with PBMC; actives raise or lower the signal. The method, boiled down: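 Values derive from bidirectional fitting of ELISA-measured MCP1 against DMSO controls. Readings were taken 24 h after dosing human vascular endothelial cells co-cultured with peripheral blood mononuclear cells under superantigen stimulation.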

Read-out in experiment [10]: E-selectin (Homo sapiens) (UniProt P16581)
Put plainly: BSK_SAg_Eselectin: BioMAP Diversity Plus: SAg Assay for Eselectin Biomarker Activity (AID 2283091). The following applies: primary human HUVEC with PBMC; actives raise or lower the signal. The method, boiled down: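 Cell-surface E-selectin is read by ELISA at 24 h in the SAg co-culture of HUVEC and PBMC. Curves are fitted in both directions relative to DMSO. Parallel SRB total-protein staining tracks overt toxicity.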

Read-out in experiment [11]: Monokine induced gamma interferon (MIG), CXCL9 (gene 4283)
The experiment in a line: BSK_SAg_MIG: BioMAP Diversity Plus: SAg Assay for Monokine induced gamma interferon (MIG) Biomarker Activity (AID 2283092). The following applies: primary human HUVEC with PBMC; actives raise or lower the signal. The method, boiled down: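 Measures CXCL9 protein by ELISA in a human vascular primary-cell co-culture (umbilical vein endothelium with PBMC) 24 h after chemical addition. Activity is scored up or down from the DMSO control.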

Experiment [12] in a line: BSK_SAg_PBMCCytotoxicity: PBMC Cytotoxicity Assessment in the BioMAP Diversity Plus: SAg Assay (AID 2283093).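 Also: PBMC viability measured as Alamar Blue reduction fluorescence at 546/580 nm; fitted both ways against DMSO so a hit may be loss or gain of signal.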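 As to AC50: PBMC superantigen activated with SEB plus TSST-1 one hour after compound addition.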 The following applies: primary human HUVEC with PBMC. The method in brief: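 Alamar Blue reduction (6 h, 546/580 nm) reports PBMC cytotoxicity after 90 h superantigen activation (SEB, TSST-1; 20 ng/mL final each) with 1 h compound pre-treatment. Gain or loss of signal fitted versus DMSO.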

Read-out in experiment [13]: Interleukin-8 (IL8), CXCL8 (gene 3576)
The experiment in a line: BSK_SAg_IL8: BioMAP Diversity Plus: SAg Assay for Interleukin-8 (IL8) Biomarker Activity (AID 2283094). Particulars: primary human HUVEC with PBMC; actives raise or lower the signal. The method, boiled down: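 Primary human endothelial cells with PBMC, exposed 24 h; IL-8 determined by ELISA, analysed bidirectionally relative to DMSO.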

Experiment [14] in a line: BSK_SAg_SRB: Viability Assessment in the BioMAP Diversity Plus: SAg Assay (AID 2283096).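 Also: cells read one day after compound addition; hits may be either gain or loss of signal compared with DMSO.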 The following applies: primary human HUVEC with PBMC. The method, boiled down:
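This overt-cytotoxicity endpoint quantifies protein in human endothelial/PBMC co-cultures at 24 h using SRB absorbance (560 nm) after trichloroacetic acid fixation. Values reflect signal change from the DMSO negative control, fitted bidirectionally.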

Experiment [15] can be described thus: BSK_SAg_Proliferation: Cell Proliferation Assessment in the BioMAP Diversity Plus: SAg Assay (AID 2283095).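 Also: relative cell number as total protein by SRB absorbance in sub-confluent culture.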 The following applies: primary human HUVEC with PBMC. The method, boiled down: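 A human primary co-culture of umbilical vein endothelium and blood mononuclear cells receives compound; relative cell number is quantified at 96 h by SRB staining and 560 nm absorbance, with DMSO-referenced bidirectional curve fitting.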

Experiment [16] addresses human CYP19A1, CYP19A1 (gene 1588) (UniProt P11511). The experiment in a line: NVS_ADME_hCYP19A1: NovaScreen (NVS) CYP450-related Enzyme Activity (ADME) Assay for human CYP19A1 (AID 2283098; active = hit-call score of the fitted dose curve at least 0.9, where 1 is the maximum;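 also: potency for inhibitors seen as loss of fluorescent enzyme signal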). The method in brief:
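Compounds were first screened at 10 uM in duplicate against purified enzyme, with a fluorogenic substrate and fluorescence intensity detection after 0.5 h. Inhibition appears as reduced signal against acetonitrile control.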

Experiment [17] deals with human CYP1A1, CYP1A1 (gene 1543) (UniProt P04798). The experiment in a line: NVS_ADME_hCYP1A1: NovaScreen (NVS) CYP450-related Enzyme Activity (ADME) Assay for human CYP1A1 (AID 2283100; active = hit-call score of the fitted dose curve at least 0.9, where 1 is the maximum). The method, boiled down: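 Chemicals were first tested in duplicate at 10 uM, and those passing a 30% inhibition threshold were rerun as concentration series topping at 20 uM. Fluorescence read-out of recombinant enzyme turnover after 1 h, relative to acetonitrile.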
Sequence of human CYP1A1, CYP1A1 (gene 1543) (P04798 whole entry, looked up): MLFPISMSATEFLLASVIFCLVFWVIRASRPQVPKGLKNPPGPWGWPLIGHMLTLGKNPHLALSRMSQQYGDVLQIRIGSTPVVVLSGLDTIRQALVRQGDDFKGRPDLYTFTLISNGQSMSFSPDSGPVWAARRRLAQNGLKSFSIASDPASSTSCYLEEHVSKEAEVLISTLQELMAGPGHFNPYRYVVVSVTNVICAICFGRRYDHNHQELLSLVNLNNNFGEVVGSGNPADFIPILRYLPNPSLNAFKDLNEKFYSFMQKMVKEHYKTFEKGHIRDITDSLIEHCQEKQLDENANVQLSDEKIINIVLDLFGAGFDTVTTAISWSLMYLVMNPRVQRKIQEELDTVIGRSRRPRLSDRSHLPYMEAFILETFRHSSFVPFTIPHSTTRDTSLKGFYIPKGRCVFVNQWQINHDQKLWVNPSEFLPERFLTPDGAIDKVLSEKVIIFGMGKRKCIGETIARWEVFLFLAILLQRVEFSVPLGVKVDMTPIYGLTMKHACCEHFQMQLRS

The target in experiment [18] is human CYP2A6, CYP2A6 (gene 1548) (UniProt P11509). Put plainly: NVS_ADME_hCYP2A6: NovaScreen (NVS) CYP450-related Enzyme Activity (ADME) Assay for human CYP2A6 (AID 2283099; active = hit-call score of the fitted dose curve at least 0.9, where 1 is the maximum). The method, boiled down:
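Compounds screened at 10 uM (duplicate) and, if active, titrated to a 20 uM top concentration against insect-cell-expressed CYP2A6. Loss of fluorescent product signal after 0.5 h, relative to acetonitrile baseline, indicates inhibition.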

Inconclusive results are not listed. Active and inactive are the calls of the source. The calls were made as follows, unless noted: active = hit-call score of the fitted dose curve at least 0.9, where 1 is the maximum; inactive = score below 0.9.

Sequence of Tumor necrosis factor (Homo sapiens) (P01375 whole entry, looked up): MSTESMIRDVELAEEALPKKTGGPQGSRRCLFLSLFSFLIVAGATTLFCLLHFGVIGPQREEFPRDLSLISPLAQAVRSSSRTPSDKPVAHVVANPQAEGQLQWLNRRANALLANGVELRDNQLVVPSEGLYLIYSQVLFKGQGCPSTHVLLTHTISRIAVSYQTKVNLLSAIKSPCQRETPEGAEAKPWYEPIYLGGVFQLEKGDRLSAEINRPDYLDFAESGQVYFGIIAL
Sequence of E-selectin (Homo sapiens) (P16581 whole entry, looked up): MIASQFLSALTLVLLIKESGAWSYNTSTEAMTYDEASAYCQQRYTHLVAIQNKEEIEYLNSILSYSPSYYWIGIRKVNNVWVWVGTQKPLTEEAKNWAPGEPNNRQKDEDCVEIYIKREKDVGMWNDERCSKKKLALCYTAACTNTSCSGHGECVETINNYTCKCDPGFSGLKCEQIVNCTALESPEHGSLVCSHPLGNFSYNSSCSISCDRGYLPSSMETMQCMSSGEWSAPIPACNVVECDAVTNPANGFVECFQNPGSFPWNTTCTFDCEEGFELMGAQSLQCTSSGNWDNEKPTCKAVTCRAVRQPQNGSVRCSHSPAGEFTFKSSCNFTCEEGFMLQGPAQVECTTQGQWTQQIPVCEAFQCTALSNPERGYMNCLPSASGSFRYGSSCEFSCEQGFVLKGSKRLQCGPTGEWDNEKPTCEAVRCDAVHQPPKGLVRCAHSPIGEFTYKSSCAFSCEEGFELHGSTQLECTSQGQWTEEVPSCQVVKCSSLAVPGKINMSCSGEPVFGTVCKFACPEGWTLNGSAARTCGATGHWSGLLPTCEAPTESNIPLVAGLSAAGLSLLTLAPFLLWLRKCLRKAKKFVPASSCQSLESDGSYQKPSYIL
Sequence of human CYP19A1, CYP19A1 (gene 1588) (P11511 whole entry, looked up): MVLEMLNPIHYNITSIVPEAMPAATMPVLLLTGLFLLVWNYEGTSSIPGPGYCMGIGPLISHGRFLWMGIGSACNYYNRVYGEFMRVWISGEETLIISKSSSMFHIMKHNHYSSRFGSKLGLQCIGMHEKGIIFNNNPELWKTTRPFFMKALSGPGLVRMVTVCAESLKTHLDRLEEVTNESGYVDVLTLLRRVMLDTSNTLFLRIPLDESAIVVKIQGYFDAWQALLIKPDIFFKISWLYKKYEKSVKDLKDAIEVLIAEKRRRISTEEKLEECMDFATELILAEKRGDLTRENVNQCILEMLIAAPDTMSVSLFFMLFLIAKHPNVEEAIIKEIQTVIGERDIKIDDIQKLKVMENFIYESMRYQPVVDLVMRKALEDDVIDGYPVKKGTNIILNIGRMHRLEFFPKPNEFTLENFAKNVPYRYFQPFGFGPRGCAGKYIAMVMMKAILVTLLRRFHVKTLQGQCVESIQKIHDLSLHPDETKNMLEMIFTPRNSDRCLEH
Sequence of human CYP2A6, CYP2A6 (gene 1548) (P11509 whole entry, looked up): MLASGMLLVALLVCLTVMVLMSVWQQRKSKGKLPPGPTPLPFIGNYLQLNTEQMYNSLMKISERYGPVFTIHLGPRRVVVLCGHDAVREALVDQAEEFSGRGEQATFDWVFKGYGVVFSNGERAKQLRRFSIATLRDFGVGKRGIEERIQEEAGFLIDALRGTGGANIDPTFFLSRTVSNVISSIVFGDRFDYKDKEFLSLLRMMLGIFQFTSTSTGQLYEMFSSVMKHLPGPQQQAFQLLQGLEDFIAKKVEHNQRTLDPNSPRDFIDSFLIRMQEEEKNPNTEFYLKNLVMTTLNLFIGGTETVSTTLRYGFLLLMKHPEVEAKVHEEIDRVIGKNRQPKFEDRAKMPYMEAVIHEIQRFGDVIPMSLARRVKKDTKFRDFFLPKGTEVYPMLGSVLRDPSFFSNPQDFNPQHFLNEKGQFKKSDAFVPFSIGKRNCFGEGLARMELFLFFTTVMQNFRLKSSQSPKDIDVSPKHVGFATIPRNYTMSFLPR

For the compound `CCOCCOCCOCCO`, the outcome in experiment [1], in experiment [2], in experiment [3], in [4], in experiment [5] and in experiment [6] was inactive. Further, the outcome in experiment [7], in experiment [8], in experiment [9], in experiment [10], in experiment [11] and in experiment [12] was inactive. The outcome in experiment [13] and in experiment [14] was inactive.

On to `CC(C)=CCC/C(C)=C\CO`, for which the outcome in experiment [1], in [2], in [3], in [4], in [6] and in [7] was inactive. The outcome in experiment [8], in experiment [9], in experiment [10], in experiment [11], in experiment [12] and in experiment [13] was inactive. In addition, the outcome in experiment [15] and in [14] was inactive.

Regarding `CN(C)c1ccc(N=NS(=O)(=O)O)cc1`, the outcome in experiment [1], in experiment [2], in experiment [4], in experiment [6], in experiment [7] and in experiment [8] was inactive. The outcome in [9], in [10], in [11], in experiment [12], in experiment [13] and in [14] was inactive. Also, the AC50 was 5.8 µM (active) in [3], 10.4 µM (active) in [5] and 12 µM (active) in experiment [16].

For `O=C(O)c1cc(N=Nc2ccc(S(=O)(=O)Nc3ccccn3)cc2)ccc1O`, the outcome in experiment [1], in experiment [2], in experiment [3], in experiment [4], in experiment [5] and in [6] was inactive. Further, the result in experiment [7], in experiment [8], in [9], in experiment [10], in experiment [11] and in experiment [12] was inactive. For the same compound, the outcome in experiment [13], in experiment [14] and in experiment [17] was inactive.

As for `CCCN(C1CCN(C(=O)C2CCNCC2)CC1)[C@@H]1CCc2ccc(OC)cc2C1`, the result in [1], in [2], in [3], in experiment [4], in experiment [5] and in experiment [6] was inactive. Moreover, the outcome in [7], in experiment [8], in experiment [9], in experiment [10], in experiment [11] and in experiment [12] was inactive. Moreover, the result in [13] and in experiment [14] was inactive.

For the compound `CCOCCO`, the result in experiment [1], in [2], in [3], in experiment [4], in experiment [5] and in experiment [6] was inactive. Moreover, the result in [7], in [8], in experiment [9], in experiment [10], in experiment [11] and in experiment [12] was inactive. Further, the outcome in [13], in [14] and in experiment [18] was inactive.

On to `On1ccccc1=S`, for which the AC50 in experiment [1] was 31.1 µM (active); in experiment [5], 19.8 µM (active); in [6], 12.2 µM (active); in experiment [7], 27.8 µM (active); in experiment [8] it was 12.2 µM (active); in experiment [9], 13 µM (active). The AC50 in experiment [10] was 8.16 µM (active); in experiment [11], 19.8 µM (active); in [12], 18.2 µM (active). The outcome in experiment [2], in experiment [3], in experiment [4], in [13] and in experiment [14] was inactive.
